# BAZ2B inh: BAZ2B (human) inhibition. Q9UIF8. hit rate 4.4% among 360,000. AID 504333. Potency, µM (highest dose often 114 µM), for inactives: at the highest dose activity change, negative = inhibition, usual class: inhibitors. AlphaScreen BAZ2B-H3K14Ac peptide displacement; note: % is set by controls: 0 for no effect and ±100 for the full control effect; nearly all actives have a fitted effect of over 60% in size
#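 Complex of BAZ2B and biotin-H3K14Ac (50 nM apiece) forms over 30 min at RT, then faces library compounds up to 110 uM for another 30 min; AlphaScreen beads added, 20 min dark incubation, luminescence read.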
# HP1b binding inh: HP1-beta chromodomain-methylated histone interaction inhibition | P83916 | AlphaScreen HP1-beta / biotin-H3K9me3 peptide binding | Potency, µM (highest dose often 114 µM), inactives show at the top dose activity change, negative = inhibition, actives largely listed as inhibitors | hit rate 0.56% among 390,000; note: nearly all actives have a fitted effect of over 70% in size
# Target sequence (P83916 whole entry, looked up): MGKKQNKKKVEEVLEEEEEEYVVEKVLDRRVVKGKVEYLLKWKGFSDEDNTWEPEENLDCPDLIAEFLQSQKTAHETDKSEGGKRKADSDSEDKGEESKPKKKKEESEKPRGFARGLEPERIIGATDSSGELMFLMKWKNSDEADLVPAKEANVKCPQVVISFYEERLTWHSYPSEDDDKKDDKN
#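 HP1-beta protein (50 nM final) preincubated 30 min at room temperature with biotinylated H3(1-18)K9me3 peptide (50 nM) in PBS pH 7.4, 0.01% Tween-20, then compound added for 30 min. AlphaScreen streptavidin donor/nickel chelate acceptor beads (10 ug/mL final), 30 min dark, luminescence read.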
# JMJD2A Tudor inh: JMJD2A Tudor domain (human) inhibition; O75164; AlphaScreen JMJD2A-Tudor / H3K4me3 peptide binding; Potency, µM (series often up to 114 µM), without a hit: at the highest dose activity change, negative = inhibition, hits mostly inhibitors; hit rate 4.4% among 390,000; AID 504339; note: % is set by controls: 0 for no effect and ±100 for the full control effect; nearly all actives have a fitted effect of over 50% in size
# G9a block: inhibitors of human histone lysine methyltransferase G9a. Q96KQ7. G9a H3K9 monomethylation, AlphaScreen, 2 h. Potency, µM (titrated, usually from 102 µM), without a hit: at the highest dose activity, negative = inhibition, usual class: inhibitors. hit rate 8.8% among 350,000. AID 504332; note: % is set by controls: 0 for no effect and ±100 for the full control effect; nearly all actives have a fitted effect of over 75% in size
# Target sequence (Q96KQ7 913-1193 limits assumed): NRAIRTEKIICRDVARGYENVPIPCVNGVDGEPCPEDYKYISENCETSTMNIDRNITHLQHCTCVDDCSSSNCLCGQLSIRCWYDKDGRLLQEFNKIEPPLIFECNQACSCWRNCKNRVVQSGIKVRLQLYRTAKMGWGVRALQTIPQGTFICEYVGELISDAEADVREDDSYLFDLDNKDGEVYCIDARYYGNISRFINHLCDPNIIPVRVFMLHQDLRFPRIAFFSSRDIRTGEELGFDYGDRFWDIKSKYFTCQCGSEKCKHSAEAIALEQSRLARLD
#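 Enzyme 20 nM + cpd, 15 min RT; add b-H3K9 pep 500 nM / SAM 20 uM; 2 h RT; anti-H3K9me1 Ab 0.5 ug/mL + SA donor / anti-rabbit acceptor beads 20 ug/mL each, 10 min; AlphaScreen read.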
# Sfp inh: inhibitors of Bacillus subtilis Sfp phosphopantetheinyl transferase; Potency, µM, without a hit: largest response in the series, negative = inhibition, actives largely listed as inhibitors; hit rate 3.5% among 310,000; Q9F4F7; AID 1490; Biochemical Sfp PPTase activity, qHTS;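 note: the enzyme is Sfp with the accession as filed and its product quenches rhodamine fluorescence; 0% = enzyme reaction without inhibitor and -100% = no enzyme wells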
#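 Fluorescence-quenching assay: 15 nM Sfp-PPTase preincubated 15 min at room temperature with compound, then 5 uM rhodamine-CoA and 12.5 uM BHQ-2-labelled YbbR peptide added. Fluorescence (ex 525/em 598 nm) read at start and after 30 min; difference gives rate.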
# L3MBTL1 block: blocks human L3MBTL1; Q9Y468; AlphaScreen L3MBTL1–H3K9me1 peptide binding; Potency, µM (top dose mostly 57.1 µM), inactives show at the top dose activity, negative = inhibition, most hits filed as inhibitors; hit rate 0.66% among 230,000; AID 485360; note: % is set by controls: 0 for no effect and ±100 for the full control effect; nearly all actives have a fitted effect of over 60% in size
#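 L3MBTL1 50 nM + b-AHA-H3(1-15)K9me1 75 nM, 30 min RT; compound added, 30 min RT; streptavidin donor/Ni-chelate acceptor beads 10 ug/mL each final, 30 min RT dark; AlphaScreen read.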
# * marks the source's active call; other numbers are inactive results; ? = inconclusive; . = not tested or not shown; [ ] = remark or other dose. Sampled rows, rich in hits. Any-hit rate of the full collection: about 12%. Calls come from the whole dose curve; as a rule, active = well fitted curve in the direction sought with a large enough effect; inconclusive = small, poorly fitted or top-dose-only effect, or another doubt; inactive = no such curve, though single readings can be large; an effect the other way counts as inactive or inconclusive. Potency is the fitted concentration of half-maximal effect.
SMILES,BAZ2B inh,HP1b binding inh,JMJD2A Tudor inh,G9a block,Sfp inh,L3MBTL1 block
COc1cc(C(=O)NC(c2ccccc2)c2ccccc2)cc(OC)c1C,?,15%,-6%,50µM*,-4%,.
Cc1cc(/C=C2\SC(=S)NC2=O)c(C)n1-c1ccc(O)cc1,40µM*,?,-15%[11.4 µM],.,45µM*,-15%
c1ccc(CCNc2ccccc2)cc1,56µM*,.,.,?,15%,?
O=C(/C=C/c1cccs1)Nc1scc(-c2ccccc2)c1C(=O)O,.,?,7.1µM*,32µM*,32µM*,.
Oc1ccc(CNc2ccc(F)cc2)c2cccnc12,25µM*,-25%,56µM*,1.6µM*,8%,32µM*
COc1cc2c(cc1OC)C1C(=O)c3ccc4c(c3OC1CO2)C=CC(C)(C)O4 (configuration not stated),.,.,.,-41%[2.33 µM],-19%,.
Cc1ccccc1OCCCCCCN1CCNCC1,.,-4%,-27%,.,.,.
Clc1ccccc1-c1nccc(NCc2cccs2)n1,.,.,.,9%[0.501 µM],7%,.
C=CCN(CC=C)CC(O)CN(c1cc([N+](=O)[O-])ccc1OC)S(=O)(=O)c1ccccc1 (configuration not stated),-2%,3%,-24%,25%[59 µM],79µM*,-9%
COc1ccccc1C(=O)N/C(=C\c1cn(S(=O)(=O)N(C)C)c2ccccc12)C(=O)NCCCn1ccnc1,?,26%,?,-1%[59 µM],.,.
CC(=O)c1cccc(S(=O)(=O)Nc2ccc(N3CCOCC3)cc2)c1,-24%,-37%,-21%,50µM*,6%,.
O=C(O)c1ccccc1-c1c2cc(Br)c(=O)c(Br)c-2oc2c(Br)c(O)c(Br)cc12,.,.,.,?,79µM*,.
Cc1cc(C)n(-c2nc(C(=O)O)cs2)n1,?,17%,-7%,50µM*,10%,-14%
CCOC(=O)CNC(=O)c1ccc2[nH]c3ccccc3c2c1,-14%,11%,-11%,7%,2%,4%
Fc1ccc(/C=N/NC2=Nc3cccc4cccc2c34)cc1,?,-16%,?,-13%[59 µM],?,-12%
N=c1c(S(=O)(=O)c2ccccc2)cc2c(=O)n3ccccc3nc2n1CCCN1CCOCC1,4%,5%,-24%,79µM*,-26%,.
COC(=O)c1sc(N2C(=O)c3oc4ccc(C)cc4c(=O)c3C2c2ccc(OC)cc2)nc1C (configuration not stated),-1%,39%,5%,4%[59 µM],.,.
Cc1cc(CN(C)C(=O)c2ccc(OC3CCN(Cc4ccccn4)CC3)cc2)on1,-26%,37%,-15%,50µM*,3%,.
CCOC(=O)C1=C(C)NC2=C(C(=O)CCC2)C1c1ccc(N(C)C)cc1 (configuration not stated),-35%,-6%,-32%,?,18%,.
Cc1cccc(Nc2nc(N)c([N+](=O)[O-])c(N3CCC(C)CC3)n2)c1,?,?,32µM*,50µM*,1%,-8%
Cc1ccc(NC(=O)CSc2nc3ccccc3c3nc(CCc4c(C)n[nH]c4C)nn23)c(C)c1,-14%,4%,-10%,9%[59 µM],.,.
COc1ccccc1-c1nnc2n1N=C(c1c(OC)cccc1OC)CS2,.,.,-23%,.,-4%,.
Cc1cc(OCCn2cc(C(=O)c3cccs3)c3ccccc32)ccc1Cl,8%,80%,-13%,17%[59 µM],.,.
Cc1nnc(-c2ccccc2)c(=O)n1/N=C/c1c(O)ccc2ccccc12,25µM*,3%,56µM*,?,13%,?
Cc1nc2ccc(S(=O)(=O)N3CCN(S(=O)(=O)c4c(F)cccc4F)CC3)cc2s1,.,.,-21%,.,.,.
SMILES,BAZ2B inh,HP1b binding inh,JMJD2A Tudor inh,G9a block,Sfp inh,L3MBTL1 block
Cn1c(-c2cccc([N+](=O)[O-])c2)[n+](C)c2ccccc21,.,26%,0%,6%,6%,.
N#C/C(=C\c1coc2ccc(O)cc2c1=O)C(=O)Nc1nc2ccccc2s1,?,?,63µM*,?,-29%,.
O=Cc1ccc(-c2ccc([N+](=O)[O-])cc2Cl)o1,?,-15%,?,35µM*,-27%,-19%
Cc1cc(C)c2nc(NC(=O)c3ccc(S(=O)(=O)N4CCC(C)CC4)cc3)sc2c1,1%,24%[57 µM],0%,2%[59 µM],.,.
Cc1cccc(CCNC(=O)Cn2ncc3c(=O)oc4ccccc4c32)c1,.,36%,-22%,-28%[59 µM],.,.
CC1CN(C(=O)C(C)N2CCN(c3cccc(Cl)c3)CC2)CC(C)O1 (configuration not stated),-3%,?,63µM*,35%,5%,5%
CN(C)c1nc(NC2CCC(NC(=O)c3ccc(F)c(F)c3)CC2)nc2ccccc12 (configuration not stated),.,.,.,.,-13%,.
N=c1sccn1CC(=O)N1N=C(c2ccc(Cl)cc2)CC1c1ccco1 (configuration not stated),79µM*,-21%,-21%,-40%,-5%,.
O=C(NCc1ccncc1)C(=O)Nc1ccc2c(c1)OCO2,?,78%,-11%,?,11%,-3%
Oc1cccc(/C=N/N2CCCCC2)c1O,-33%,19%,-27%,45µM*,-28%,.
O=C(CSc1nc(-c2cccs2)nc2cc(=O)[nH]n12)Nc1ccccc1Cl,79µM*,20%,?,28%[59 µM],.,.
COc1ccccc1C1=Nn2c(nnc2-c2ccccc2C)SC1,.,.,-28%,.,-11%,.
CCc1nc(SCc2cc(=O)c3cc(F)ccc3[nH]2)n[nH]1,10%,17%[57 µM],-13%,7%[59 µM],.,.
CCc1ccccc1N(CC)C(=O)C(=O)Nc1ccc2nc3n(c(=O)c2c1)CCCCC3,-12%,21%,-21%,-29%[59 µM],.,.
O=[N+]([O-])c1ccc(CNc2ccc(F)cc2)s1,40µM*,-21%,?,45µM*,-30%,-9%
Cn1c(=O)c2c(nc(CN3CCc4ccccc4C3)n2Cc2cccc(Cl)c2)n(C)c1=O,-1%,43%,-27%,8.9µM*,-6%,-13%
CN(Cc1ccccc1)C(=O)c1ccc(CSc2nc3cccnc3n2Cc2ccccc2F)cc1,25µM*,?,5µM*,4.5µM*,.,.
COc1ccc(C)cc1NC(=O)N1CCC(CN2CCOCC2)CC1,5%,57%,-16%,-3%[59 µM],.,.
CC(C)Sc1nnc(Nc2ccccc2)s1,5%,35%,0%,50µM*,-4%,4%
Cc1ccc(N2CC(NC(=O)c3ccc(Br)o3)CC2=O)cc1C (configuration not stated),-7%,10%,-8%,6%[59 µM],.,.
CC(=O)c1ccc(-c2ccc(C(=O)N3CCCc4ccccc43)o2)cc1,?,-24%,?,45µM*,-7%,-25%
O=C(O)c1ccc(N[C@@H]2OC[C@@H](O)[C@@H](O)[C@@H]2O)cc1,.,.,.,-24%[12.7 µM],-16%,.
Cc1cccc(N2CCN(S(=O)(=O)c3cn(C)c(C)n3)CC2)c1C,-8%,5%[57 µM],-17%,6%[59 µM],.,.

# Source: PubChem BioAssay (National Center for Advancing Translational Sciences (NCATS))
